Test results taken from PubChem BioAssay (Tox21).
Where “and” joins values, the source holds several entries; their conditions need not be identical. Equal values may be shown once. Inconclusive results are not listed. A call without a number means that no potency is given here. A structure can be active in one record and inactive in another. Calls of active or inactive are those of the source. Calls come from the whole dose curve.

The molecules below were run against Muscarinic acetylcholine receptor M1 (Homo sapiens) (UniProt P11229) (assay: Cholinergic receptor muscarinic 1 (CHRM1) small molecule antagonists, cell-based qHTS assay (AID 1963588; note: nearly all actives have a fitted effect of over 40% in size)). Conditions: CHRM1-CHO antagonist mode, calcium flux fluorescence; series mostly up to 61.5 µM; activity, negative = inhibition: at the top concentration.
Sequence of Muscarinic acetylcholine receptor M1 (Homo sapiens) (P11229 whole entry, looked up): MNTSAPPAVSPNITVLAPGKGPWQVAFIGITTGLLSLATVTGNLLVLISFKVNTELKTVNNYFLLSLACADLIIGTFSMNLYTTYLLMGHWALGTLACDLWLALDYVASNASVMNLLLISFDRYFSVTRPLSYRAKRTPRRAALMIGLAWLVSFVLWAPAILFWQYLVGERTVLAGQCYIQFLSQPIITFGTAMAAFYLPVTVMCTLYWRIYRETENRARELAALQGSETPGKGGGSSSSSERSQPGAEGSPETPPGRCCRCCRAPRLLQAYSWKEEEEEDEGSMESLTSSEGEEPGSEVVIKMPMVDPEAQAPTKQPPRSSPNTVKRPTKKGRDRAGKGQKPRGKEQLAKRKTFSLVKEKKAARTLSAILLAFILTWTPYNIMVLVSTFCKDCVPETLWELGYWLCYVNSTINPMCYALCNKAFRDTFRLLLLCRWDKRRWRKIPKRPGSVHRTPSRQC
Description: National Center for Advancing Translational Sciences [NCATS]
Division of Preclinical Innovation [DPI]
U.S. Environmental Protection Agency [EPA]
National Institutes of Environmental Health Sciences [NIEHS]
National Toxicology Program [NTP]
U.S. Food and Drug Administration [FDA]
The CHRM1 is a muscarinic receptor. This receptor plays a crucial role in learning and memory processes and has long been identified as a promising therapeutic target for the improvement of cognitive decline in Alzheimer's disease (AD). The CHRM1-CHO cell line stably expressing human muscarinic acetylcholine receptor M1 (CHRM1) can be used for screening agonists and antagonists of interactions between CHRM1 and its ligands. The CHRM1-CHO Calcium Flux Assay is a homogeneous fluorescence-based assay for detecting the intracellular calcium level using FDSS kinetic plate reader system.
Tox21 Assay Protocol Summary:
CHRM1-CHO cells were dispensed at 1000 cells/3uL/well in 1536-well black-clear bottom plates using a Multidrop Dispenser. After the assay plates were incubated at a 37 C/5% CO2 incubator for 18 h, 3 uL of Dye Loading Buffer was transferred to the assay plate by a Flying Reagent Dispenser. The assay plates were incubated at 37 C for 1h. For antagonist mode, 23 nL of compounds dissolved in DMSO, positive controls or DMSO only was transferred to the assay plate by a pin tool. After 5 min incubation at room temperature, 1.5 uL of acetylcholine at 50nM was added to each well. The fluorescence intensity in the plates was measured using FDSS 7000EX kinetic plate reader for 3 min at 1 sec intervals. Each test compound was measured at 15 concentrations in three independent runs.
Potency is the fitted concentration of half-maximal effect.

| Compound | Potency | activity, negative = inhibition |
| --- | --- | --- |
| O=NN1CCCCCCC1 | inactive | – |
| N#Cc1cccnc1 | inactive | – |
| O=C(O)COc1ccc(Cl)cc1Cl | inactive | – |
| COc1cc(OC)nc(Oc2cccc(Oc3nc(OC)cc(OC)n3)c2C(=O)O)n1 | – | -4.4% (inactive) |
| CC1=C(C(=O)Nc2ccccc2)SCCO1 | inactive | – |
| Nc1cccc2ccccc12 | inactive | – |
| C1=Cc2cccc3cccc1c23 | inactive | – |
| c1ccc(N=Nc2ccccc2)cc1 | inactive | – |
| CCNCC | inactive | – |
| CC(Cl)Cl | – | 2.49% (inactive) |
| c1ccc2sc(SNC3CCCCC3)nc2c1 | inactive | – |
| Oc1cc(Cl)c(Cl)cc1Cl | inactive | – |
| CCCCC(C#N)(Cn1cncn1)c1ccc(Cl)cc1 (stereo not given) | inactive | – |
| CN(CCCC(=O)c1cccnc1)N=O | – | 14.9% (inactive) |
| C=CCCl | – | 9.02% (inactive) |
| CCC(=O)O[C@H]1CC[C@H]2[C@@H]3CCC4=CC(=O)CC[C@]4(C)[C@H]3CC[C@]12C | 5.3 µM (active) and 4.6 µM (active) | – |
| CCCCOCCOP(=O)(OCCOCCCC)OCCOCCCC | inactive | – |
| CN(C)c1ccc(N=O)cc1 | – | 7.91% (inactive) |
| Nc1ccncc1 | inactive | – |
| CCCCCCCCCCCC(=O)O | inactive | – |

| Compound | Potency | activity, negative = inhibition |
| --- | --- | --- |
| CCCCCc1cc(O)cc(O)c1 | inactive | – |
| CCCCCCCC[N+](C)(CCCCCCCC)CCCCCCCC | 5.93 µM (active) and inactive and 6.67 µM (active) | – |
| CC(C)=CCN1CC[C@@]2(C)c3cc(O)ccc3C[C@@H]1[C@@H]2C | 9.28 µM (active) | – |
| CC1CN1 (stereo not given) | 3.75 µM (active) | – |
| C(CCOCC1CO1)COCC1CO1 (stereo not given) | – | -0.279% (inactive) |
| Nc1nc(=S)[nH][nH]1 | – | -11.8% (inactive) |
| O=[N+]([O-])/N=C1\NCCN1Cc1ccc(Cl)nc1 | inactive | – |
| CCCCn1cc[n+](C)c1 | inactive | – |
| CCNc1nc(Cl)nc(NC(C)(C)C#N)n1 | inactive | – |
| COCC(=O)N(c1c(C)cccc1C)C(C)C(=O)OC (stereo not given) | inactive | – |
| CCCCN(CCCCO)N=O | – | 12.1% (inactive) |
| N#CC(Cl)Cl | – | 6.33% (inactive) |
| CC(C)OC(=O)Nc1ccccc1 | inactive | – |
| COc1ccc(C=O)cc1 | inactive | – |
| COc1cccc(C=O)c1 | – | -15.1% (inactive) |
| ClC(Cl)(Cl)Br | inactive | – |
| Cc1cc(O)ccc1Cl | inactive | – |
| Cn1cc[n+](C)c1 (tested in a mixture with another compound) | – | 4.28% (inactive) |
| CCCCOC(=O)c1ccccc1C(=O)O | – | -5.08% (inactive) |
| CCCCN(CCCC)N=O | inactive | – |
